Screening data deposited in PubChem by The Scripps Research Institute Molecular Screening Center.
The sample as a whole holds a higher share of hits than the screen did.
TTR transcr act: TTR transcription activators in neuroblastoma reporter cells, primary screen, cell-based, luminescence, SH-SY5Y, TTR promoter Gaussia luciferase | 100% = recombinant luciferase protein wells | activation, % at 16.7 µM | 92,000 tested, 1.3% active | AID 1117267, 2014;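 active means activation above the mean of all tested compounds plus 3 SD, cut at about 9.5% in these data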;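 further: cells exposed to compounds for one day before reading; 0% = median of all test compound wells on the plate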
HuH7 TTR inh: TTR promoter reporter inhibitors in hepatoma cells, counter-screen for TTR transcription activator project, cell-based, luminescence, HuH7 hepatoma; shares compounds with TTR transcr act; HuH7 TTR promoter-Gaussia luciferase reporter; inhibition, % at 16.7 µM; 1,100 tested, 4% active;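 active means average inhibition above the solvent-only control wells' mean plus 3 SD, cut at about 15% in these data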;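 further: 0% = cells with DMSO only and 100% = cells with inhibitor control FD; inhibitors lower well luminescence so higher value means more inhibition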
TTR act confirm: TTR transcription activators, retest, confirmation, cell-based, luminescence, SH-SY5Y, triplicate; shares compounds with TTR transcr act; SHSY5Y TTR promoter Gaussia luciferase; 100% = purified Lucia enzyme wells, no cells; activation, % at 16.7 µM; 1,100 tested, under 10 active; AID 1117280, 2014;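 active means mean activation above a set limit taken from the earlier primary screen, cut at about 11% in these data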;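 further: 0% = DMSO-treated cells and 100% = recombinant Lucia luciferase without cells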
Active calls of the source: *.

COc1ccc(S(=O)(=O)Nc2ccc(NC(C)=O)cc2)cc1 was read as TTR transcr act 3.
O=C(NCCc1nc2ccccc2[nH]1)/C(=C/c1ccco1)NC(=O)c1ccc(Br)cc1 was read as TTR transcr act -1.
For CC1(C(=O)Nc2cccc3cccnc23)CCN1Cc1csc2ccccc12 (configuration not stated) the results were TTR transcr act 0.
Cc1cc2c(s1)c1cnn(Cc3cc(F)c(F)cc3F)c(=O)c1n2C was read as TTR transcr act -2.
For CC(C)(C)C1=Nn2c(nnc2C2CCCCC2)SC1 the results were TTR transcr act 2.
`CCCS(=O)(=O)N1CCN=C1SCc1cccnc1` gave TTR transcr act 15*, HuH7 TTR inh -7 and TTR act confirm 1.
`NCCNc1ccc2nnnn2n1` gave TTR transcr act 19*, HuH7 TTR inh -8 and TTR act confirm 3.
C[C@H]1CN([C@@H](C)CO)C(=O)CCCn2nncc2CO[C@H]1CN(C)C(=O)c1cc(-c2ccccc2)on1 was read as TTR transcr act 14*, HuH7 TTR inh -7 and TTR act confirm -1.
O=C(NCCO)[C@H](Cc1ccccc1)NC1(C(=O)NCCc2c[nH]c3ccccc23)CCCCC1 was read as TTR transcr act 4.
For CCCn1c(=O)c2c(nc3n2CC(C)CN3Cc2ccccc2)n(C)c1=O (configuration not stated) the results were TTR transcr act -2.
Screening CCCCOCCCNC(=O)C[C@@H]1C(=O)N(CCc2ccc(Cl)cc2)C2=CCCCC[C@]21C(=O)OC returned TTR transcr act 2.
`O=S(=O)(c1ccccc1Br)N(CC(O)COCc1ccccc1)C1CC1` (configuration not stated) gave TTR transcr act -2.
For CCN(CC)c1ccc(N=Cc2ccc([N+](=O)[O-])o2)cc1 the results were TTR transcr act 17*, HuH7 TTR inh -2 and TTR act confirm 0.
`COc1ccc(C2CC(=O)C3=C(C2)NC(C)=C(C#N)C3c2ccc(N(C)C)cc2)cc1` (configuration not stated) gave TTR transcr act -2.
Screening Cc1ccc(NS(=O)(=O)c2ccc(Cl)c(C(=O)O)c2)cc1S(=O)(=O)N1CCOCC1 returned TTR transcr act 2.
Cc1cccc(Cn2cc(COC(=O)N3CCOCC3)nn2)c1 was read as TTR transcr act -1.
Screening Cc1cc(C)c(C)c(OCC(=O)O/N=C(\N)c2cccnc2)c1 returned TTR transcr act -1.
`CC(C)NCCOCCOc1ccccc1F` gave TTR transcr act 11*, HuH7 TTR inh -9 and TTR act confirm 1.
For COC(=O)c1ccc2cn[nH]c2c1 the results were TTR transcr act 3.
CCn1cnc2c(NCc3cccnc3)nc(C#N)nc21 was read as TTR transcr act 1.
CC(C)c1ccc(C(=O)Nc2cc(Cl)ccc2C(=O)O)cc1 was read as TTR transcr act 1.
`C[C@H](CO)N1C[C@H](C)[C@@H](CN(C)S(=O)(=O)c2ccc(Oc3ccccc3)cc2)OCc2cnnn2CCCC1=O` gave TTR transcr act -1.
COCCNC(=O)C1(C)CCCN(C(=O)c2ccc(C)c(F)c2)C1 (configuration not stated) was read as TTR transcr act 1.
`COc1ccccc1NC(=O)CCC(=O)c1ccc(-c2ccccc2)cc1` gave TTR transcr act -3.
Screening O=C(CNC(=O)c1ccco1)OCc1ccccc1Cl returned TTR transcr act 11*, HuH7 TTR inh -10 and TTR act confirm 0.
CCOC(=O)C(CC1=CS(=O)(=O)c2ccc(Cl)cc21)(NC(C)=O)C(=O)OCC was read as TTR transcr act -1.
For COc1ccc(S(=O)(=O)N2CCOCC2)cc1NC(=O)CN1C(=O)NC2(CCCC2)C1=O the results were TTR transcr act 10.
Screening CC(=O)c1ccc(NC(=S)N2CCCCCC2)cc1 returned TTR transcr act 1.
O=C(CN1C(=O)CNC1=O)Nc1cc(Cl)cc(Cl)c1 was read as TTR transcr act -2.
`CCCCCc1c(-c2ccc(F)cc2F)ncn1CCc1ccccc1OC` gave TTR transcr act -3.
Screening O=C(NCC1CCN(Cc2ccccc2F)CC1)Nc1cc(F)ccc1F returned TTR transcr act 7.
Cn1c(=O)n(CCC(=O)O)c2ccccc21 was read as TTR transcr act -1.
`C=CC1CN2CCC1CC2C(O)c1ccnc2ccc(OC)cc12` (configuration not stated) gave TTR transcr act 13*, HuH7 TTR inh -8 and TTR act confirm 3.
N#CC(c1ccc(O)cc1)N1CCN(C(C#N)c2ccc(O)cc2)CC1 (configuration not stated) was read as TTR transcr act -2.
